Measurements reported in PubChem BioAssay (NCATS).
Inconclusive results are not listed. Where a call stands in place of a potency, no number is given. Unmarked numbers belong to inactive results. The source made the active and inactive calls. Calls come from the whole dose curve; as a rule, active = well fitted cell-killing curve with a large enough effect; inconclusive = small, poorly fitted or top-dose-only effect, or effect the other way; inactive = flat fitted curve, though single readings scatter.

Legend:
Assay in all cases: Primary qHTS to identify gynecologic anti-cancer compounds using libraries of approved drugs and bioactive compounds (AID 1345084); note: nearly all actives have a fitted effect of over 55% in size
C33A = conditions: Gynecologic cancer cell panel viability, ATPlite luminescence, 48 h; series mostly up to 57.5 µM
Outline: (§1)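 Cells, 1,000 per well, plated 16 h, then exposed 48 h at 37 C to compounds. Viability by ATPlite luminescence after 15 min at room temperature.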

CAOV3 = conditions: Gynecologic cancer cell panel viability, ATPlite luminescence, 48 h; series mostly up to 57.5 µM
Outline: as §1

CASKI = conditions: Gynecologic cancer cell panel viability, ATPlite luminescence, 48 h; series mostly up to 57.5 µM
Outline: as §1

Es-2 = conditions: Gynecologic cancer cell panel viability, ATPlite luminescence, 48 h; series mostly up to 57.5 µM
Outline: as §1

HeLa = conditions: Gynecologic cancer cell panel viability, ATPlite luminescence, 48 h; series mostly up to 57.5 µM
Outline: as §1

Hek293T = conditions: Gynecologic cancer cell panel viability, ATPlite luminescence, 48 h, control line for the selectivity index; series mostly up to 57.5 µM
Outline: as §1

JEG-3 = conditions: Gynecologic cancer cell panel viability, ATPlite luminescence, 48 h; series mostly up to 57.5 µM
Outline: as §1

OV90 = conditions: Gynecologic cancer cell panel viability, ATPlite luminescence, 48 h; series mostly up to 57.5 µM
Outline: as §1
Potency is the fitted concentration of half-maximal effect.

Structure (SMILES)	activity change, negative = cytotoxicity (C33A)	activity change, negative = cytotoxicity (CAOV3)	activity change, negative = cytotoxicity (CASKI)	activity change, negative = cytotoxicity (Es-2)	activity change, negative = cytotoxicity (HeLa)	activity change, negative = cytotoxicity (Hek293T)	activity change, negative = cytotoxicity (JEG-3)	activity change, negative = cytotoxicity (OV90)	Potency (C33A)	Potency (CAOV3)	Potency (CASKI)	Potency (Es-2)	Potency (HeLa)	Potency (Hek293T)	Potency (JEG-3)	Potency (OV90)
COc1ccc(CN2CCN(CCCSc3cc(C(C)(C)C)c(O)c(C(C)(C)C)c3)CC2)c(OC)c1OC	1.62% [at 11.6 µM]	11% [at 11.6 µM]	-0.531% [at 11.6 µM]	12.2% [at 11.6 µM]	8.85% [at 11.6 µM]	-2.05% [at 11.6 µM]	1.83% [at 11.6 µM]	3.61% [at 11.6 µM]	–	–	–	–	–	–	–	–
C/C=C(/C)C(=O)OC1C=C2C3C(C)C(C)C(OC(=O)C(C)C(C)O)CC3(C)CCC2(C)C2(C)CC(OC(C)=O)C3C(C)(C)C(O)C(=O)CC3(C)C12 (centres undefined)	–	–	–	–	–	–	–	–	inactive	inactive	inactive	inactive	inactive	inactive	inactive	inactive
CCN(CC)CCCS(=O)(=O)N[C@H](CCc1ccccc1)c1nc(Cc2ccc(Br)cc2)no1	–	–	–	–	–	–	–	–	inactive	inactive	inactive	inactive	inactive	inactive	inactive	inactive
C=C1CCC2C(C)(C)CCCC2(C)C1CC/C(C)=C\CO (centres undefined)	–	–	–	–	–	–	–	–	inactive	inactive	inactive	inactive	inactive	inactive	inactive	inactive
O=C(O)c1ccc(S(=O)(=O)N(Cc2ccc(OC(F)(F)F)cc2)c2ncc(C(F)(F)F)cc2Cl)cc1	–	–	–	–	–	–	–	–	inactive	inactive	inactive	inactive	inactive	inactive	inactive	inactive
O=C([C@@H]1CCCN(c2ccc3[nH]c(C4(n5cc(Cl)cn5)CC4)nc3n2)C1)N1CCCC1	–	–	–	–	–	–	–	–	inactive	inactive	inactive	inactive	inactive	inactive	inactive	inactive
C=C1C(=O)OC2/C=C(\CO)CC/C=C(\C=O)C(OC)C(OC(=O)C(C)CC)C12 (centres undefined)	–	–	–	–	–	–	–	–	inactive	inactive	inactive	inactive	inactive	inactive	inactive	inactive
CCCCCCCOc1cc2c(cc1/C(C)=C/c1ccc(C(=O)O)cc1)C(C)(C)CCS2(=O)=O	–	–	–	–	–	–	–	–	inactive	inactive	inactive	inactive	inactive	inactive	inactive	inactive
COc1c2c(nc3occc13)C(CC=C(C)C)(OC)C(O)CC2 (centres undefined)	–	–	–	–	–	–	–	–	inactive	inactive	inactive	inactive	inactive	inactive	inactive	inactive
O=C(NCc1cccs1)c1cc2nc(-c3ccco3)cc(C(F)(F)Cl)n2n1	–	–	–	–	–	–	–	–	inactive	inactive	inactive	inactive	inactive	inactive	inactive	inactive
O=C(Cc1c(F)cccc1F)Nc1cc(OCc2ccc(Cl)cc2)ccn1	–	–	–	–	–	–	–	–	inactive	inactive	inactive	inactive	inactive	inactive	inactive	inactive
Cc1ccccc1CN1CCn2c1nc1c(c2=O)CN(Cc2ccccc2)CC1	–	–	–	–	–	–	–	–	inactive	inactive	inactive	inactive	inactive	inactive	inactive	inactive
COc1ccc(NC(=O)c2ccc(C(=N)N(C)C)cc2)c(C(=O)Nc2ccc(Cl)cn2)c1	–	–	–	–	–	–	–	–	inactive	inactive	inactive	inactive	inactive	inactive	inactive	inactive
COc1c(F)cccc1C(=O)N1C[C@@H](C)CC[C@H]1CNc1ccc(Br)cn1	–	–	–	–	–	–	–	–	inactive	inactive	inactive	inactive	inactive	inactive	inactive	inactive
C=C1CC2OC(=O)C(=C)C2C(O)/C=C(\C)CCC1O (centres undefined)	–	–	–	–	–	–	–	–	inactive	inactive	inactive	inactive	inactive	inactive	inactive	inactive
O=[N+]([O-])c1ccc(Oc2ccc3c(c2)CCC(c2ccccc2)O3)nc1 (centres undefined)	–	–	–	–	–	–	–	–	inactive	inactive	inactive	inactive	inactive	inactive	inactive	inactive
CC(=O)O[C@@H]1CC2C(/C=C(\C)C(=O)[C@@]3(O)C[C@@H](C)[C@H](OC(=O)c4ccccc4)C3/C=C/1C)C2(C)C (some centres undefined)	–	–	–	–	–	–	–	–	inactive	inactive	inactive	inactive	inactive	inactive	inactive	inactive
CC1(C)CC[C@]23CO[C@@]4(CCC5[C@@]6(C)CC[C@H](O[C@@H]7OC[C@H](O[C@@H]8O[C@H](CO)[C@@H](O)[C@H](O)[C@H]8O[C@@H]8OC[C@@H](O)[C@H](O)[C@H]8O)[C@H](O)[C@H]7O)[C@@](C)(CO)C6CC[C@@]5(C)[C@]4(C)CC2=O)[C@@H]3C1 (some centres undefined)	-27.4% [at 11.6 µM]	7.02% [at 11.6 µM]	-3.31% [at 11.6 µM]	9.11% [at 11.6 µM]	16.9% [at 11.6 µM]	5.05% [at 11.6 µM]	-8.75% [at 11.6 µM]	-4.17% [at 11.6 µM]	–	–	–	–	–	–	–	–
CCC(C)C(=O)Oc1cc(C)ccc1C1(COC(=O)C(C)C)CO1 (centres undefined)	–	–	–	–	–	–	–	–	inactive	inactive	inactive	inactive	inactive	inactive	inactive	inactive

Structure (SMILES)	activity change, negative = cytotoxicity (C33A)	activity change, negative = cytotoxicity (CAOV3)	activity change, negative = cytotoxicity (CASKI)	activity change, negative = cytotoxicity (Es-2)	activity change, negative = cytotoxicity (HeLa)	activity change, negative = cytotoxicity (Hek293T)	activity change, negative = cytotoxicity (JEG-3)	activity change, negative = cytotoxicity (OV90)	Potency (C33A)	Potency (CAOV3)	Potency (CASKI)	Potency (Es-2)	Potency (HeLa)	Potency (Hek293T)	Potency (JEG-3)	Potency (OV90)
CC(NCCCc1cccc(C(F)(F)F)c1)c1cccc2ccccc12 (centres undefined)	–	–	–	–	–	–	–	–	inactive	inactive	inactive	inactive	inactive	inactive	inactive	inactive
COc1ccc(Sc2ccc(NC(=O)c3ccccc3Cl)cc2C#N)cc1	–	–	–	–	–	–	–	–	inactive	inactive	inactive	inactive	inactive	inactive	inactive	inactive
CN1CCN(C2=Nc3ccccc3Nc3ccc(Cl)cc32)CC1	–	–	–	–	–	–	–	–	inactive	inactive	inactive	inactive	inactive	inactive	inactive	inactive
Cc1cnc(-c2ccccc2C(C)C)nc1NCc1ccc(-n2ccnn2)cc1	–	–	–	–	–	–	–	–	inactive	inactive	inactive	inactive	inactive	inactive	inactive	inactive
CC(/C=C/C(=O)NO)=C\[C@@H](C)C(=O)c1ccc(N(C)C)cc1	–	–	–	–	–	–	–	–	3550 nM (active)	4470 nM (active)	1580 nM (active)	5620 nM (active)	3550 nM (active)	3160 nM (active)	1410 nM (active)	2240 nM (active)
O=C(c1cc(Cc2n[nH]c(=O)c3ccccc23)ccc1F)N1CCCNCC1	–	–	–	–	–	–	–	–	inactive	inactive	inactive	inactive	inactive	inactive	inactive	inactive
COCCCNC(=O)c1ccc(Cn2c(=O)c3ccccc3n(Cc3ccc(C(C)C)cc3)c2=O)cc1	–	–	–	–	–	–	–	–	inactive	inactive	inactive	inactive	inactive	inactive	inactive	inactive
O=C(NS(=O)(=O)c1ccc(Br)s1)c1ccc(Cl)cc1Cl	–	–	–	–	–	–	–	–	inactive	inactive	inactive	inactive	inactive	inactive	inactive	inactive
CC(=O)c1c(C)cc2cccc(O)c2c1O[C@@H]1O[C@H](CO)[C@@H](O)[C@H](O)[C@H]1O	–	–	–	–	–	–	–	–	inactive	inactive	inactive	inactive	inactive	inactive	inactive	inactive
CC(=O)O[C@H]1C[C@@](O)(C(C)C)[C@@H]2[C@@H](OC(=O)c3ccc(O)cc3)CC(C)=CC[C@@]12C	–	–	–	–	–	–	–	–	inactive	inactive	inactive	inactive	inactive	inactive	inactive	inactive
Cc1[nH]c2ccccc2c1CCNCc1ccc(/C=C/C(=O)NO)cc1	–	–	–	–	–	–	–	–	251 nM (active)	1000 nM (active)	447 nM (active)	355 nM (active)	126 nM (active)	1580 nM (active)	251 nM (active)	1000 nM (active)
COc1cc2c(cc1O)C1(Cc3ccc4c(c3C1O)OCO4)[N+](C)([O-])CC2 (centres undefined)	–	–	–	–	–	–	–	–	inactive	inactive	inactive	inactive	inactive	inactive	inactive	inactive
COc1cc(-c2cn(C3CCc4c(F)cccc4N(CC(F)(F)F)C3=O)nn2)ccc1-n1cnc(C)c1 (centres undefined)	–	–	–	–	–	–	–	–	inactive	inactive	inactive	inactive	inactive	inactive	inactive	inactive
O=C(Nc1ccccc1C(=O)NC1CCCCNC1=O)c1cc2ccccc2s1 (centres undefined)	–	–	–	–	–	–	–	–	inactive	inactive	inactive	inactive	inactive	inactive	inactive	inactive
CC[C@H](C)/C=C(C)/C=C/C1=CC2=CC(=O)[C@]3(C)OC(=O)[C@@H](C(C)=O)[C@@H]3C2=CO1	–	–	–	–	–	–	–	–	inactive	inactive	inactive	inactive	inactive	inactive	inactive	inactive
C/C=C/C1=CC2=C(CO1)C(=O)C(C)(OC(=O)c1c(C)cc(O)cc1OC)C(O)C2 (centres undefined)	–	–	–	–	–	–	–	–	inactive	inactive	inactive	inactive	inactive	inactive	inactive	inactive
COc1ccc(NC(=O)c2ccc(-c3ccc(C(=N)N)cc3C)cc2)cc1N1CCN(C)CC1	–	–	–	–	–	–	–	–	inactive	inactive	inactive	inactive	inactive	inactive	inactive	inactive
CC#CCn1c(N2CCCC(N)C2)nc2c1c(=O)n(Cc1nc(C)c3ccccc3n1)c(=O)n2C (centres undefined)	–	–	–	–	–	–	–	–	inactive	inactive	inactive	inactive	inactive	inactive	inactive	inactive
CCC(C)C(=O)O[C@H]1[C@H](O)[C@@]2(COC(C)=O)C(CC1(C)C)C1=CCC3[C@@]4(C)CC[C@H](O[C@@H]5O[C@H](C(=O)O)[C@@H](O)[C@H](O)[C@H]5O)[C@@](C)(CO)C4CC[C@@]3(C)[C@]1(C)C[C@@H]2O (some centres undefined)	-3% [at 11.6 µM]	-4.8% [at 11.6 µM]	10.3% [at 11.6 µM]	5.26% [at 11.6 µM]	8.08% [at 11.6 µM]	5.16% [at 11.6 µM]	9.72% [at 11.6 µM]	0.006% [at 11.6 µM]	–	–	–	–	–	–	–	–
